Measured values taken from the supplement of paper PMC3545927.
The other results are listed elsewhere or left out. How many sequences the whole screen found active is unknown.

Target: furin, P09958
Assay: furin cleavage Z-score vs untreated control; higher = more cleavage, active = 3.5 or more, inactive = 1 or less, 8 variable residues between constant flanks
Procedure, shortened: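 Furin-free reactions served as the baseline for the cleavage Z-score, which is the log read count lowess-adjusted and scaled by median absolute deviation. Counts came from released DNA, adapter-tagged by PCR and sequenced. Purified furin had cut 8-mer peptides fused to a cDNA oligonucleotide on magnetic beads during 7.5, 15 or 30 min at 1:10 enzyme:substrate.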
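Note: purified furin at 1:10 enzyme:substrate in 50 mM HEPES pH 7.5.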

furin, P09958, sequence (P09958 whole entry): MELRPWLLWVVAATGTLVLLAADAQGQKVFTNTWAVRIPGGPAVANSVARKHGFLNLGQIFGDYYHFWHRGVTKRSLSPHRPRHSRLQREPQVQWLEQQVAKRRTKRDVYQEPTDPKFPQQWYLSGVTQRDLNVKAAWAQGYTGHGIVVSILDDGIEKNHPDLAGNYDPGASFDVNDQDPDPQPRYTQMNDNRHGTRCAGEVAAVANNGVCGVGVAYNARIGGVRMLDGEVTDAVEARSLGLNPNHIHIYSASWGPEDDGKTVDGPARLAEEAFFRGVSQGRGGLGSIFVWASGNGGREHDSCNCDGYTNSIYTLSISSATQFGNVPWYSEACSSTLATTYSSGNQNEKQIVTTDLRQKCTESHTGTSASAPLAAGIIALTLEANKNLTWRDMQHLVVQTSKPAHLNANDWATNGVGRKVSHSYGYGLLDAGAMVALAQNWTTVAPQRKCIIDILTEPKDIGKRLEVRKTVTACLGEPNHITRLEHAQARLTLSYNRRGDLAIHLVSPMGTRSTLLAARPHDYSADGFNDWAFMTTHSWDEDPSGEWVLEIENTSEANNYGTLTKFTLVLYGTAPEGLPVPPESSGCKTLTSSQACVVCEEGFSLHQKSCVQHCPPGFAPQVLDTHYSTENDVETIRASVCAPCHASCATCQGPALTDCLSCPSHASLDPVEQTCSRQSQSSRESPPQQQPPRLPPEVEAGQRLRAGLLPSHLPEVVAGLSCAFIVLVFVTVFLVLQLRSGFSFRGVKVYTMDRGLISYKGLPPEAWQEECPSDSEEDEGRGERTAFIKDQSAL

Row | Sequence | furin cleavage Z-score (7.5 min) | furin cleavage Z-score (15 min) | furin cleavage Z-score (30 min)
1 | CATTICSGSWAGNASASA [HC1864] | -0.759 (inactive) | -0.615 (inactive) | -0.31 (inactive)
2 | CATTPCQGSWAGNASASA [HC79] | -0.663 (inactive) | 0.917 (inactive) | -0.281 (inactive)
3 | CAMECCSQHLAGNASASA [HC1720] | 0.573 (inactive) | 0.0768 (inactive) | 0.728 (inactive)
4 | CARRPRLSDRAGNASASA [FS-3059] | -0.769 (inactive) | -0.45 (inactive) | -0.545 (inactive)
5 | CARRPRHAEQAGNASASA [FS-2781] | 4.69 (active) | 5.7 (active) | 4 (active)
6 | CARRPRDDDSAGNASASA [FS-3057] | -0.221 (inactive) | -0.299 (inactive) | -1.38 (inactive)
7 | CARRPRGTMQAGNASASA [FS-1920] | 4.44 (active) | 4.25 (active) | 6.42 (active)
8 | CARSRRLAEQAGNASASA [FS-1933] | 0.188 (inactive) | 2.91 | 3.14
9 | CAEEMEECSQAGNASASA [HC1792] | 0.0451 (inactive) | -0.543 (inactive) | -0.411 (inactive)
10 | CASTKVPAAYAGNASASA [HC779] | -0.328 (inactive) | -0.544 (inactive) | 0.327 (inactive)
11 | CAPGALVVGVAGNASASA [HC1105] | -0.0947 (inactive) | 0.679 (inactive) | -0.0726 (inactive)
12 | CARKARFIHDAGNASASA [FS-2421] | 2.71 | 4.77 (active) | 7.1 (active)
13 | CADSTVTESDAGNASASA [HC1483] | -0.354 (inactive) | 0.495 (inactive) | 0.157 (inactive)
14 | CARKAREVCDAGNASASA [FS-1900] | 5.27 (active) | 5.4 (active) | 4.27 (active)
15 | CARKYREVFCAGNASASA [FS-2041] | 0.9 (inactive) | 2.75 | 2.7
16 | CARKYRSNKGAGNASASA [FS-2703] | 0.0213 (inactive) | 0.138 (inactive) | 1.58
17 | CARKYRSHHDAGNASASA [FS-2428] | 1.45 | 4.06 (active) | 3.48
18 | CARKARFGSEAGNASASA [FS-2958] | 0.624 (inactive) | 0.0236 (inactive) | 1.04
19 | CARKYRFHGGAGNASASA [FS-1734] | 0.847 (inactive) | -1.27 (inactive) | -0.103 (inactive)
20 | CASTPCSADLAGNASASA [HC2551] | 1.45 | 0.00667 (inactive) | 2.02
21 | CANYTFALWRAGNASASA [HC1199] | -0.0905 (inactive) | -0.132 (inactive) | 1.34
22 | CAAGVDAETHAGNASASA [HC350] | -0.719 (inactive) | -1.77 (inactive) | -1.18 (inactive)

Row | Sequence | furin cleavage Z-score (7.5 min) | furin cleavage Z-score (15 min) | furin cleavage Z-score (30 min)
23 | CAEVKTSTWVAGNASASA [HC2194] | 0.637 (inactive) | -0.239 (inactive) | -1.95 (inactive)
24 | CANNSREKKAAGNASASA [FS-1378] | -0.625 (inactive) | -0.493 (inactive) | -0.698 (inactive)
25 | CATLSRKKRAAGNASASA [FS-567] | 9.09 (active) | 8.88 (active) | 6.75 (active)
26 | CAVKARIKRMAGNASASA [FS-310] | 8.88 (active) | 10.6 (active) | 7.99 (active)
27 | CATLSRKSRDAGNASASA [FS-1173] | 10.1 (active) | 11.3 (active) | 6.95 (active)
28 | CADIPRYKRMAGNASASA [FS-1189] | 6.09 (active) | 5.32 (active) | 5.91 (active)
29 | CAMKARPEKSAGNASASA [FS-1139] | 0.00638 (inactive) | -0.792 (inactive) | -2.08 (inactive)
30 | CAKDSRLSRDAGNASASA [FS-1017] | -0.904 (inactive) | 0.551 (inactive) | 0.282 (inactive)
31 | CAVKAAASKVAGNASASA [HC1406] | -0.468 (inactive) | 1.05 | -0.785 (inactive)
32 | CAKLEVVTSTAGNASASA [HC2274] | 0.95 (inactive) | 0.175 (inactive) | -1.42 (inactive)
33 | CATNRRPQDVAGNASASA [HC168] | -1.65 (inactive) | -1.52 (inactive) | 0.59 (inactive)
34 | CATNRRKKRAAGNASASA [FS-1174] | 8.44 (active) | 7.81 (active) | 8.15 (active)
35 | CAGHITGHRMAGNASASA [HC316] | 0.56 (inactive) | -0.81 (inactive) | -0.0561 (inactive)
36 | CAIISKKKRMAGNASASA [FS-908] | 0.592 (inactive) | -0.299 (inactive) | 1.14
37 | CAVISRKKRMAGNASASA [FS-888] | 8.47 (active) | 11.4 (active) | 8.35 (active)
38 | CAADLMGYIPAGNASASA [HC226] | -1.64 (inactive) | -1.67 (inactive) | 0.444 (inactive)
39 | CARQGRSHHLAGNASASA [FS-2167] | 0.537 (inactive) | 1.01 | 2.02
40 | CALKKRGILSAGNASASA [FS-2409] | -1.13 (inactive) | -2.56 (inactive) | 0.734 (inactive)
41 | CALKWRFDRSAGNASASA [FS-1640] | 3.41 | 4.74 (active) | 4.58 (active)
42 | CARQGRFDRSAGNASASA [FS-190] | 4.75 (active) | 6.18 (active) | 4.85 (active)
43 | CAWKDLLEDNAGNASASA [HC1432] | 0.826 (inactive) | 1.39 | -0.792 (inactive)
